# Rows were chosen to be rich in hits. Some 9.4% of all compounds tested hit in one or more screens of this group.
# ELG1 genotox = qHTS screen for small molecules that induce genotoxicity in human embryonic kidney (HEK293T) cells expressing luciferase-tagged ELG1 | Potency, µM (top dose mostly 46 µM), for the others: top-dose activity change, positive = activation, hits mostly activators | hit rate 1.3% among 330,000 | AID 504466, 2011 | HEK293T ELG1-luciferase reporter, luminescence, 16 h; further: % of control where 0% means no effect; nearly all actives have a fitted effect of over 60% in size
#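 Luminescence read-out: rising ELG1-luciferase signal, reflecting elevated ELG1 protein under genetic stress, flags genotoxic compounds. Cells were treated for 16 hr at 37 °C before ONE-Glo detection.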
# ELG1 DNA repair = qHTS screen for small molecules that inhibit ELG1-dependent DNA repair in human embryonic kidney (HEK293T) cells expressing luciferase-tagged ELG1; HEK293T ELG1-luciferase reporter, luminescence, 16 h; DNA damage induced by 5-fluorouridine; Potency, µM (top dose mostly 46.1 µM), for inactives: top-dose activity change, negative = inhibition, most hits filed as inhibitors; hit rate 2.3% among 330,000; further: on the % scale 0 is the no-effect control and ±100 the full control effect; nearly all actives have a fitted effect of over 55% in size
#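 Luminescence from the luciferase reporter, measured 30 min after ONE-Glo reagent at room temperature, was the read-out. Beforehand, 2,000 cells per well were exposed for 16 hr at 37 °C to 5-fluorouridine together with compound or vehicle.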
# SMN2 splice up = qHTS Assay for Enhancers of SMN2 Splice Variant Expression; HEK293 SMN2-luciferase splicing reporter, luminescence, 30-36 h; Potency, µM (titrated, usually from 46.1 µM), inactives show at the top dose activity change, positive = activation, hits mostly activators; hit rate 2.8% among 210,000; further: % of control where 0% means no effect; nearly all actives have a fitted effect of over 55% in size
#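 HEK293 cells carry an SMN2 minigene-luciferase reporter in which exon 7 inclusion puts luciferase in frame. Cells were seeded at 2000 cells/well, attached for 10-12 hours, then exposed to compounds for 30-36 hours at 37C before ONE-Glo luminescence.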
# NPC1 prom act = qHTS Assay for NPC1 Promoter Activators; Huh7 NPC1 promoter luciferase reporter, 24 h; Potency, µM (series often up to 9.22 µM), without a hit: top-dose activation, usual class: activators; hit rate 2.4% among 320,000; further: % of control where 0% means no effect; nearly all actives have a fitted effect of over 60% in size
#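 NPC1 promoter–luciferase Huh7 cells; 24 h compound; luminescence.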
# FLuc modulator = qHTS profiling assay for firefly luciferase inhibitor/activator using purifed enzyme and Km concentrations of substrates (counterscreen for miR-21 project). Potency, µM (highest dose often 57.5 µM), inactives show top-dose activity change, negative = inhibition, hits mostly inhibitors. Luciferin 4-monooxygenase (Photinus pyralis), P08659. hit rate 6.9% among 360,000. purified FLuc, Km substrates, luminescence inhibition;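 further: plate controls were vehicle for no effect and reference inhibitor for full effect; nearly all actives have a fitted effect of over 55% in size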
# Target sequence (P08659 whole entry, looked up): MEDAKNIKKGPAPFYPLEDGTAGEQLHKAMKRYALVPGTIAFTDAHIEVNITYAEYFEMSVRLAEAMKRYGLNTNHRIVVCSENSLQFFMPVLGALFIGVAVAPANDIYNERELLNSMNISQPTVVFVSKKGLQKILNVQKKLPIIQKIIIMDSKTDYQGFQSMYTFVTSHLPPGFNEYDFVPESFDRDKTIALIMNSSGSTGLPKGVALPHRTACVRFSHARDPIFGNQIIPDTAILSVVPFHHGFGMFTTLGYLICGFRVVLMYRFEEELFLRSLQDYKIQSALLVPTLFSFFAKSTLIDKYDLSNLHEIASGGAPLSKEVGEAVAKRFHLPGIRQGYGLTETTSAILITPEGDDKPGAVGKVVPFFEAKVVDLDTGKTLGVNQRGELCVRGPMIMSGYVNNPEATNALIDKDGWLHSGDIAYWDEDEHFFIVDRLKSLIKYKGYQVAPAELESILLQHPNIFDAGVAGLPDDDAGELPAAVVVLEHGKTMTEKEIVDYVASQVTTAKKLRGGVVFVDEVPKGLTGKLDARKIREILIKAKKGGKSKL
#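 Purified P. pyralis luciferase, 10 nM final, with Km-level 10 uM D-luciferin and 10 uM ATP in 50 mM Tris acetate pH 7.5, 10 mM Mg acetate, 0.01% Tween-20, 0.05% BSA; 6-point qHTS titration about 60 µM downward; luminescence read.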
# Rab9 promoter act = qHTS Assay for Rab9 Promoter Activators; Huh7 Rab9 promoter-luciferase reporter, luminescence, 24 h; AID 485297, 2010; hit rate 2.8% among 320,000; Potency, µM (series often up to 9.22 µM), without a hit: at the top dose activation, negative = inhibition, actives largely listed as activators; further: % of control where 0% means no effect; nearly all actives have a fitted effect of over 60% in size
#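 Luciferase signal after 10 min detection reagent at ambient indicates Rab9 promoter upregulation; stably transfected Huh7 cells were treated 24 h with compound in DMSO at 37 °C, 5% CO2.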
# An asterisk follows results filed as active; ? = inconclusive; . = no result shown; ! = not active in a repeat; [ ] = remark or other dose. The call rests on the fitted dose curve; in most records, active means well fitted curve in the direction sought with a large enough effect; inconclusive means small, poorly fitted or top-dose-only effect, or another doubt; inactive means no such curve, though single readings can be large; an effect the other way counts as inactive or inconclusive. Potency means the concentration at half of the fitted maximal effect.
SMILES,ELG1 genotox,ELG1 DNA repair,SMN2 splice up,NPC1 prom act,FLuc modulator,Rab9 promoter act
Clc1ccc(-c2nnc(CCc3ccccc3)o2)c(Cl)c1,?,?,13µM*,2.5µM*,5.4µM*,2µM*
COc1cccc(N2CCN(C(=O)C3CCC(CNS(=O)(=O)c4ccc(Br)s4)CC3)CC2)c1 (centres undefined),.,.,-11%,.,-7%,.
Cc1ccc(-c2nn(-c3ccccc3)cc2C(N)=O)o1,0%,5%,18%,1%,?,-5%
O=C(Cc1ccccc1[N+](=O)[O-])Nc1cccc(S(=O)(=O)NC2=NCCCCC2)c1,0%,?,.,-4%,0%,-4%
CCCn1c(N)c(C(=O)CN(C)CC(=O)Nc2cc(C)ccc2C)c(=O)[nH]c1=O,0%,?,.,0%,0%,-2%
O=C(Nc1nnc(S(=O)(=O)N2CCOCC2)s1)c1cccc(F)c1,-2%,?,.,?,15µM*!,?
COc1ccc(NC(=O)c2cc3ccccc3o/c2=N\NS(=O)(=O)c2ccc(C)cc2)cc1,?,?,.,1µM*,-28%,0.45µM*
COc1ccc(OC)c(/C=C(/C#N)c2nc(-c3ccc(-c4ccccc4)cc3)cs2)c1,.,.,-1%,.,5%,.
CSC1=C(C#N)C(c2ccc(Cl)cc2)C2=C(CC(C)(C)CC2=O)N1 (centres undefined),-4%,18µM*,-24%,-22%,-12%,-26%
O=Cc1ccc(Oc2cnccn2)cc1,-3%,3%,8%,-3%,-1%,3%
CCOC(=O)c1c(C)c(C(=O)NCCOC)c(C)n1CC,-1%,-3%,-2%,-2%,1%,-6%
N/C(=N\OC(=O)c1ccc(Br)o1)c1ccccn1,?,?,13µM*,0.56µM*,2.7µM*,2.2µM*
COc1ccc(Cn2c(C(=O)O)c(CNCc3ccco3)c3ccc(OC)cc32)cc1,.,.,.,.,-9%,.
CC(=O)Oc1cccc(Nc2ncnc3ccccc23)c1,4%,2%,.,8%,?,0%
CCCN(CCC)C(=O)Cn1c(=O)n(Cc2ccc(C(=O)NCCc3ccc(Cl)cc3)cc2)c(=O)c2ccccc21,.,.,3%,.,?,.
CCOc1ccc(CCNC(=O)CN2C(=O)COc3ccc(S(=O)(=O)N4CCC(C)CC4)cc32)cc1,.,.,-4%,.,-6%,.
O=C(Nc1nnc(-c2cccs2)s1)c1cccc(F)c1,?,?,8.9µM*,1.8µM*,?,0.89µM*
COc1ccc(-c2cc(C(=O)N3CCCCCC3)c3ccccc3n2)cc1,-1%,1%,.,0%,6.7µM*,0%
O=C(Nc1cccc(C(F)(F)F)c1)c1cc(S(=O)(=O)N2CCCC2)c[nH]1,.,.,.,.,17µM*,.
COc1cc(C(=O)Nc2ccc3oc(-c4ccccc4)nc3c2)cc(OC)c1OC,.,.,13%,.,-18%,.
O=C(CSc1nnc(-c2ccccc2Cl)o1)Nc1ccc2c(c1)OCCO2,?,?,14µM*,29%,?,?
Cc1ccc(NC(=S)Nn2cnnc2)c(C)c1,0%,4%,.,-4%,2%,-52%
Cc1ccc(NC(=O)Nc2cccnc2)cc1Cl,?,?,.,?,4.8µM*,28%
Cc1ccc(NC(=O)Cn2nc(C)c3nn(-c4ccc(Cl)cc4)c(C)c3c2=O)cc1C,.,.,.,.,-5%,.
COC(=O)[C@@H]1C[C@H]1[C@@H](N)c1ccccc1,.,.,-7%,.,.,.
SMILES,ELG1 genotox,ELG1 DNA repair,SMN2 splice up,NPC1 prom act,FLuc modulator,Rab9 promoter act
CCn1c(C(=O)N2CCCC(C(=O)N3CCN(c4ccccc4)CC3)C2)cc2sccc21 (centres undefined),.,.,-23%,.,-12%,.
C(=N\Nc1nc(Nc2ccccc2)nc(Nc2ccccc2)n1)/c1ccncc1,1%,8%,17%,-7%,0%,-9%
Cc1ccc(NC(=O)N2CCCCC2)cc1NC(=O)N1CCCCC1,0%,-7%,.,-5%,?,-3%
CC1=C2C(=CO[C@H](C)[C@H]2C)C(=O)C(C(=O)O)=C1O,.,.,-2%,.,.,.
Cn1c(SCC(=O)N2CCCc3ccccc32)ncc(C(=O)Nc2ccccc2)c1=O,.,.,.,.,-2%,.
Cc1nc(NC(=O)C23CC4CC(CC(C4)C2)C3)sc1Cc1ccc2c(c1)OCO2,?,-2%,.,28%,?,?
O=S(=O)(c1ccccc1)N1c2cc(Cl)ccc2Oc2nc3ccccc3nc21,5%,-7%,?,7%,13µM*,17%
O=S(=O)(/N=C(/NC(=S)Nc1ccccc1)c1ccccc1)c1ccc(Cl)cc1,?,?,.,22%,24µM*,27%
CN(C)c1ccc(C(CNC(=O)c2c(F)cccc2Cl)N2CCOCC2)cc1 (centres undefined),.,.,.,.,-2%,.
CCCN(CCC)CCCNC(=O)Cn1cnc2onc(-c3ccc(F)cc3)c2c1=O,.,.,.,.,-1%,.
Cc1nc2c(-c3ccccc3)c(C)nn2c(C)c1CCC(=O)NCc1ccc(F)cc1,.,.,-9%,.,-1%,.
NC(=O)c1c(NC(=O)c2cccnc2)sc2c1CCCC2,?,?,-1%,?,?,?
O=C(Nc1ccncc1)c1ccc2ncsc2c1,?,16%,.,25%,-18%,19%
CC1CCC(C(C)C)C(OC(=O)Cn2c(-c3ccc(F)cc3)[n+](C)c3ccccc32)C1 (centres undefined),-6%,16µM*,-39%,-25%,0%,-22%
O=[N+]([O-])c1ccc2nc(NS(=O)(=O)c3ccccc3[N+](=O)[O-])sc2c1,6%,?,.,?,11µM*,19%
CC(C)(C)c1ccc(C(=O)Nc2ncn[nH]2)cc1,?,?,10µM*,2.2µM*,9.5µM*,2.5µM*
Cc1nc2nc(-c3ccccc3)cn2nc1C,.,.,8.9µM*,.,2.4µM*,.
O=C(c1cccc(C(=O)N2CCN(c3ccccc3F)CC2)c1)N1CCN(c2ccccc2F)CC1,-19%,16µM*,-49%,-1%,6%,-3%
O=C(Cc1ccc(F)cc1)NCCS(=O)(=O)N1CCN(c2cccc(Cl)c2)CC1,-14%,-20%,.,3%,6%,-3%
CC(C)Oc1ccc(Nc2ncnc3ccccc23)cc1,?,?,13µM*,3.5µM*,17µM*,3.2µM*
O=C(N/N=C/c1ccc[nH]1)c1ccccc1OCc1ccc(F)cc1,5%,-2%,.,-2%,-2%,-3%
O=c1nc(Nc2ccccc2)oc2ccccc12,?,?,.,2.8µM*,17µM*,?

# Screening results from PubChem BioAssay.
